Experimental findings from the supplement of paper PMC6555819 are described below.

The test system of the test is LXRa:RXRa (NR concentration 270 nM, RXRa partner concentration 90 nM). The test is described as follows: PBM binding z-score (relative to random genomic background probes); higher = stronger binding; sequences stand for … in GC…GCGATTGACAGCGTAGAATGAAGG
Summed up: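 Antibodies against each partner of ligand-free nuclear receptor dimers (one per run) detected binding on custom Agilent 4×180K protein-binding microarrays after 1 h incubation. The double-stranded probes had 34-nt variable regions carrying direct-repeat seeds, single-nucleotide variants, half-site ablations and random human genomic background sequences. Binding z-scores, from regression-normalized fluorescence, use the random background probes as reference.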
Turning to CAAACTAGGTCACCGGAAGGTCCAAGTCCGCATG, the PBM binding z-score was 3.41.
The result for TCTTGTAGATCATTAGAGGTTAAGAAAGTGCGCT reads 4.79; that for TCTTGTAGATCAACAGGAGGCTAAGAAAGATCGA, -0.312; that for TTAACAAGGTGAGCTGAGGTCGTTGATCCAACTC, 1.21.
The result for ACAGACAGGTGAGTGAAGCTAACTCAGCTGGACG reads -0.375; that for GCTGCTAGGTCAGGTTGGTCAGCTTACGGGTACG, 0.781; that for ACTAGCAGGCCAAGTTTGGGTCACACAAACAAAG, 0.408.
TCTTGTAGATCAATAGCGGTTAAGAAAGTGCGCT showed a PBM binding z-score of 0.57.
The result for ATCTCGAGGTAAGACTCAGTTCAGTGAAGAACGC reads -0.0595; that for AGAATGAGGTTAATATCAGGGAAACAGAATACAT, 3.39; that for GCTAGCAGGCCATTTGGGTCATTCAATGACGGGC, 0.0338.
The result for GATACAGGGCCAAGGCCAGAGTACGCGTATTGAT reads -0.832; that for CGAAATAGGTCAAGGACAGTGAATCTCCGCACGC, 4.09.
The result for ATCTCTAGGTAAACAAGTTCAGTGAATGCCGAAC reads 1.06; that for AGATGTAGGTTATCGGGTCATTCAGTTTGCGCAT, 3.21.
Sequence TCGTGTAGGTTAGTCGGGGCATTCAGCCAACATA showed a PBM binding z-score of 0.838.
The result for TCTCAAAGTTCAAAGGTAACGTAAGTATCCACAC reads 6.41; that for TCATATAGGTAAACAGATGAAAGTCCGTAAGTTA, 0.739; that for CCTGCTAGGTCAGTGGTCAGCTAAAGCAGCTCGC, 0.472.
The result for TAAACAGGGTCAAAGGCCAGAGTACGAATGTCGA reads 5.57; that for AGGACGAGGGCACGCTGAGTTGATAGCAGAGTAG, 0.423; that for GATACAGGGTCAGCTGGAGGCCAGAGTATGGAAA, 2.76.
